{
  "source": "PubChem BioAssay (Tox21)",
  "note": "Inconclusive results are not listed. Where a call stands in place of a potency, no number is given. Calls of active or inactive are those of the source. The call rests on the fitted dose curve; in most records, active means well fitted cell-killing curve with a large enough effect in the repeat runs; inconclusive means weak or mixed curves, or effect the other way; inactive means no such curve, though single readings can be large or run the other way. Potency means the concentration at half of the fitted maximal effect.",
  "data": [
    {"assay": "qHTS assay for identifying genotoxic compounds that show differential cytotoxicity against isogenic chicken DT40 cell lines with known DNA damage response pathways - wild type cell line (AID 743012); further: nearly all actives have a fitted effect of over 60% in size", "conditions": "DT40 wild type chicken cells viability, CellTiter-Glo, 40 h; series mostly up to 68.4 µM", "source_text": "U.S. Tox21 Program National Center for Advancing Translational Sciences [NCATS] NIH Chemical Genomics Center [NCGC] U.S. Environmental Protection Agency [EPA] National Institutes of Environmental Health Sciences [NIEHS] National Toxicology Program [NTP] U.S. Food and Drug Administration [FDA] Tox21 Assay Overview: DNA repair pathways play a critical role in cellular homeostasis by repairing DNA damage induced by endogenous processes and xenobiotics. Isogenic chicken DT40 cell lines deficient in different DNA repair pathways can be used to identify genotoxic compounds and aid in characterizing the nature of the DNA damage induced. Two DNA repair-deficient cell lines with disrupted genes, Rad54/Ku70 or Rev3, were used to screen the Tox21 10K compound library. Possible genotoxicity was based on the presence of a significant increase in cytotoxicity in one or more of the DNA repair-deficient cell lines compared to that observed in the parental DNA repair-proficient cell line. CellTiter Glo viability assay (Promega, Madison, WI) was used to measure cell viability in these cells after compound treatment. This assay includes the data from the wild type cell line.\nTox21 Assay Protocol Summary: 300 DT40 wild type cells in 5 uL/well were dispensed into white, solid-bottom 1536-well plates using a Multidrop Combi (ThermoFisher Scientific, Waltham, MA) dispenser. After the assay plates were incubated at 37 C/5% CO2 for approximately 0.5 hour, 23 nL of compounds dissolved in DMSO, positive controls or DMSO only was transferred into the assay plate by a pintool work station (Kalypsys, San Diego, CA). The assay plates were incubated at 37 C/5% CO2 for 40 hours. After 5 uL per well of CellTiter-Glo reagent was added into each well of the assay plates, the plates were incubated for 30 min at room temperature and the luminescence intensity of the plates was measured using a ViewLux (PerkinElmer, Shelton, CT) plate reader.", "values": [
      {"smiles": "COc1cc(C(C)(C)C)c(O)c(C(C)(C)C)c1", "Potency": "38.6 µM (active)"},
      {"smiles": "CCCCCCOC(=O)CCC", "Potency": "inactive"},
      {"smiles": "NC[C@H]1O[C@H](O[C@H]2[C@H](O)[C@@H](O[C@H]3O[C@H](CO)[C@@H](O)[C@H](N)[C@H]3O)[C@H](N)C[C@@H]2N)[C@H](O)[C@@H](O)[C@@H]1O", "Potency": "inactive"},
      {"smiles": "C[Si](C)O[Si](C)(C)O[Si](C)(C)O[Si](C)C", "Potency": "inactive"},
      {"smiles": "CCOC(=O)C1=C(C)NC(C)=C(C(=O)OC)C1c1cccc([N+](=O)[O-])c1", "note": "(stereo not given)", "Potency": "26.6 µM (active)"},
      {"smiles": "O=S1(=O)N=C(O)c2ccccc21", "Potency": "inactive"},
      {"smiles": "Cn1sccc1=O", "Potency": "2.43 µM (active)"},
      {"smiles": "Cc1ccc(C(N)=O)cc1N", "Potency": "inactive"},
      {"smiles": "Cc1cc(NC(=O)C(=O)O)cc(C)c1Oc1ccc(O)c2c1CCC2", "Potency": "inactive"},
      {"smiles": "CCC(C)N(C)C(=O)c1cc2ccccc2c(-c2ccccc2Cl)n1", "note": "(stereo not given)", "Potency": "15.7 µM (active)"},
      {"smiles": "O=C(/C=C/c1ccc(O)c(O)c1)O[C@@H]1C[C@](O)(C(=O)O)C[C@@H](O)[C@H]1O", "Potency": "inactive"},
      {"smiles": "Nc1nc(N)c2nc(CNc3ccc(C(=O)N[C@@H](CCC(=O)O)C(=O)O)cc3)cnc2n1", "Potency": "11.9 µM (active)"},
      {"smiles": "CC(C)c1ccccc1C(C)C", "Potency": "inactive"},
      {"smiles": "CC[C@@H]1C[C@H](N(Cc2cc(C(F)(F)F)cc(C(F)(F)F)c2)C(C)=O)c2cc(C(F)(F)F)ccc2N1C(=O)OC(C)C", "Potency": "27.3 µM (active)"},
      {"smiles": "CCN(CC)CCOc1ccc2c(c1)C(=O)c1cc(OCCN(CC)CC)ccc1-2", "Potency": "5.31 µM (active)"},
      {"smiles": "Cc1ccc(C(C)c2ccc(C)c(C)c2)cc1C", "Potency": "inactive"},
      {"smiles": "CCCCOCCOCCOCCOCCO", "Potency": "inactive"},
      {"smiles": "CN(C)C/C=C(/c1ccc(Br)cc1)c1cccnc1", "Potency": "29.8 µM (active)"},
      {"smiles": "Cc1cc(O)ccc1N", "Potency": "13.8 µM (active)"},
      {"smiles": "Cc1c(Cn2ccnc2)c2ccccc2n1CCC(=O)O", "Potency": "inactive"},
      {"smiles": "CC[C@H](C)[C@H](N)C(=O)O", "Potency": "inactive"},
      {"smiles": "NC(=S)N/N=C/c1cccnc1", "Potency": "inactive"},
      {"smiles": "CC(=O)O[C@@H]1C(=O)O[C@@H]2[C@H]1OC(=O)[C@@H]2OC(C)=O", "Potency": "26.6 µM (active)"},
      {"smiles": "CCCCOC(O)CC", "note": "(stereo not given)", "Potency": "inactive"},
      {"smiles": "CN1CCC(=C2c3ccccc3CCc3sccc32)CC1", "Potency": "6.68 µM (active)"},
      {"smiles": "O=C(NS(=O)(=O)/C=C/c1cccs1)c1ccc(F)cc1Br", "Potency": "inactive"},
      {"smiles": "CCCCCC(CO)CCC", "note": "(stereo not given)", "Potency": "inactive"},
      {"smiles": "CN1CCN(C2=Nc3cc(Cl)ccc3Nc3ccccc32)CC1", "Potency": "21.1 µM (active)"},
      {"smiles": "CCCCCCCCC(CO)CCCCCC", "note": "(stereo not given)", "Potency": "inactive"},
      {"smiles": "COCCOCCOCCOCCOC", "Potency": "inactive"},
      {"smiles": "CC(=O)/C(C)=C/C1C(C)=CCCC1(C)C", "note": "(stereo not given)", "Potency": "inactive"},
      {"smiles": "O=C(O)COC(=O)Cc1ccccc1Nc1c(Cl)cccc1Cl", "Potency": "inactive"},
      {"smiles": "NCCCOCCOCCOCCCN", "Potency": "5.45 µM (active)"},
      {"smiles": "C1=Cc2ccccc2C1", "Potency": "inactive"},
      {"smiles": "CC(=O)CC(=O)c1ccccc1", "Potency": "inactive"},
      {"smiles": "Nc1nc(N)c(-c2ccccc2)s1", "Potency": "inactive"},
      {"smiles": "CC(O)C1CCCCC1", "note": "(stereo not given)", "Potency": "inactive"},
      {"smiles": "O=c1c2ccccc2nnn1CCl", "Potency": "inactive"},
      {"smiles": "Cc1occc1S", "Potency": "54.5 µM (active)"},
      {"smiles": "CC(C(=O)O)c1ccc(-c2ccccc2)c(F)c1", "note": "(stereo not given)", "Potency": "inactive"}
    ]}
  ]
}
